Source: PubChem BioAssay
Activity calls are given as the source filed them. Unless noted, no rule for the calls is given here.

How the values were obtained:
[1] = anti-His antibody binders, primary screen, artefact control for SMM control protein annotation, biochemical, small-molecule microarray, 635 nm fluorescence (AID 1128); details: anti-His Alexa647 antibody binding, higher = more signal;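 also: score merges feature fluorescence with signal-to-noise for each printed compound spot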
[2] = tested on: Human papillomavirus type 1a E7 protein (residues 1-88); assay: HPV1a E7 small-molecule binders, primary screen, biochemical, small-molecule microarray, residues 1-88, 635 nm (AID 1129); details: small-molecule microarray binding, fluorescence 635 nm; higher = more signal
[3] = biological target: Focal adhesion kinase 1 (Homo sapiens) (UniProt Q05397); assay: small-molecule microarray binders of FAK, primary screen, biochemical, 635/667 nm fluorescence, BSA, DTT (AID 1130); details: PTK2 binding, 635 nm fluorescence, higher = more signal;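 also: composite of spot emission at 667 nm and signal to noise over triplicate slides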
Sequence of Focal adhesion kinase 1 (Homo sapiens) (Q05397 whole entry, looked up): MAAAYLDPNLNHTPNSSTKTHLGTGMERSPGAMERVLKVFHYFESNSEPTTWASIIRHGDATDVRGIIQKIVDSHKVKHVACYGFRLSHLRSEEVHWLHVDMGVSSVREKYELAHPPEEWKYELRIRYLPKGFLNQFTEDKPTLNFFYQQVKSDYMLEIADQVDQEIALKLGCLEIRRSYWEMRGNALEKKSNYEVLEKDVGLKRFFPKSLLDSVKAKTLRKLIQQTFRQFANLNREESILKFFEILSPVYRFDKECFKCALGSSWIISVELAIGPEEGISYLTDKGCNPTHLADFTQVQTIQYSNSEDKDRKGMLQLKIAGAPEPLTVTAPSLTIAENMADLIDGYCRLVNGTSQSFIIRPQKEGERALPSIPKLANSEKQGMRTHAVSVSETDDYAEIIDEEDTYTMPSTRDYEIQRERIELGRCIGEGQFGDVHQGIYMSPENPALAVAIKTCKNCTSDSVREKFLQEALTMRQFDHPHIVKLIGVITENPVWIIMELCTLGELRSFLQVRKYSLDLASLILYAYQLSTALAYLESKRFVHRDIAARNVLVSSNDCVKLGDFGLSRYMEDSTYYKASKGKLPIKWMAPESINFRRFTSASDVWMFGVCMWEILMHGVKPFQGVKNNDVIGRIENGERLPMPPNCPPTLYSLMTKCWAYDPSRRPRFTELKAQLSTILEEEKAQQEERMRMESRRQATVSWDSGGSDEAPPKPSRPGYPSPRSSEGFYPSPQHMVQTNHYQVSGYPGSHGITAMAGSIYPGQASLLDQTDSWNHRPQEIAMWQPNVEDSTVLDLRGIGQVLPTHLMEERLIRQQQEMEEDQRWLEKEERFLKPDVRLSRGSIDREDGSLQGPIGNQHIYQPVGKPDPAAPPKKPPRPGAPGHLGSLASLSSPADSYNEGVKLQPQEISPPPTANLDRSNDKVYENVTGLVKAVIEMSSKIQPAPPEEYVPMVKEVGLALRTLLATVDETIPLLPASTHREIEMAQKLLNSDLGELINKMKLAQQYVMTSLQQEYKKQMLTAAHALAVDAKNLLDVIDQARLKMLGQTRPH

[4] = tested on: Fibrinogen (Alexa647-labelled); assay: fibrinogen binders on compound microarrays, profiling panel, artefact control for SMM control-protein annotation, biochemical, small-molecule microarray, 635/667 nm fluorescence (AID 1131); details: fibrinogen-A647 binding fluorescence, higher = more signal;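 also: z-score merges 667 nm fluorescence with per-spot signal-to-noise over triplicate slides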
[5] = biological target: Follistatin (Homo sapiens) (UniProt P19883); assay: follistatin binders on small-molecule microarrays, primary screen, biochemical, small-molecule microarray, 635/667 nm fluorescence (AID 1132); details: FST binding, 635 nm fluorescence, higher = more signal
Sequence of Follistatin (Homo sapiens) (P19883 whole entry, looked up): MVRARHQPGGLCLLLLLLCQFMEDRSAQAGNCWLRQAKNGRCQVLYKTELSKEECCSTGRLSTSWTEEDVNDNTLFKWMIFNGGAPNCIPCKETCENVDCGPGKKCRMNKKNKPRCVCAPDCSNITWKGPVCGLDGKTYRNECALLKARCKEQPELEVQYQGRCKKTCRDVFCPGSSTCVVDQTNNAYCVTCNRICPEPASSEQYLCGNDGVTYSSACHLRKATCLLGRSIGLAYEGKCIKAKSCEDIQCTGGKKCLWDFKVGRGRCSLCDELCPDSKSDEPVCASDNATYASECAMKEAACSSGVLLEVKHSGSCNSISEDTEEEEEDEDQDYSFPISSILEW

[6] = biological target: Fibroblast growth factor 2 (Homo sapiens) (UniProt P09038); assay: FGF2 binders on small-molecule microarrays, primary screen, biochemical, small-molecule microarray, 635/667 nm fluorescence (AID 1133); details: small-molecule microarray binding, FGF2, fluorescence 635/667; higher = more signal
Sequence of Fibroblast growth factor 2 (Homo sapiens) (P09038 whole entry, looked up): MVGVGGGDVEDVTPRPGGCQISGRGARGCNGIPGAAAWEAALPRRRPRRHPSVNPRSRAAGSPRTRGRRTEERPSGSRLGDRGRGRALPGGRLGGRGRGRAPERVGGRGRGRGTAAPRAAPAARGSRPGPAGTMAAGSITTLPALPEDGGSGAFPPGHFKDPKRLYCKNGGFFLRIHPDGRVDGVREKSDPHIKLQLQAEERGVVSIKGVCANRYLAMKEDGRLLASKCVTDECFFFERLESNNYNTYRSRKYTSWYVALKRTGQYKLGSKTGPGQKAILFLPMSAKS

[7] = mitochondrial membrane potential change in A549 cells, profiling panel, cell-based, JC-1 fluorescence, basal, 24 h, 100 nL (AID 1138); details: higher = more signal;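 also: A549 lung adenocarcinoma cells under basal conditions with no added stimulus; test concentration not given here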
Lefty1 = Lefty1 binders on small-molecule microarrays, primary screen, biochemical, small-molecule microarray, 635/667 nm fluorescence (AID 1139); details: small-molecule microarray binding, fluorescence 635/667; higher = more signal
[8] = tested on: wheat germ agglutinin (Triticum aestivum), Alexa647-labelled; assay: wheat germ agglutinin binders on compound microarrays, profiling panel, artefact control for SMM control-protein annotation, biochemical, small-molecule microarray, 635/667 nm fluorescence (AID 1140); details: WGA-A647 binding, 635 nm fluorescence, higher = more signal;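 also: score merges 667 nm feature emission with signal to noise over triplicate slides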
[9] = biological target: Luciferin 4-monooxygenase (Photinus pyralis) (UniProt P08659); assay: firefly luciferase enzyme inhibitors, primary screen, biochemical, luminescence, purified enzyme, 2006 set (AID 1141); details: SteadyGlo luminescence, 30 min, higher = more signal, called active from +8 up or from −8 down;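 also: cell-free assay with purified firefly luciferase at 100 ng per well in PBS; test concentration not given here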
Sequence of Luciferin 4-monooxygenase (Photinus pyralis) (P08659 whole entry, looked up): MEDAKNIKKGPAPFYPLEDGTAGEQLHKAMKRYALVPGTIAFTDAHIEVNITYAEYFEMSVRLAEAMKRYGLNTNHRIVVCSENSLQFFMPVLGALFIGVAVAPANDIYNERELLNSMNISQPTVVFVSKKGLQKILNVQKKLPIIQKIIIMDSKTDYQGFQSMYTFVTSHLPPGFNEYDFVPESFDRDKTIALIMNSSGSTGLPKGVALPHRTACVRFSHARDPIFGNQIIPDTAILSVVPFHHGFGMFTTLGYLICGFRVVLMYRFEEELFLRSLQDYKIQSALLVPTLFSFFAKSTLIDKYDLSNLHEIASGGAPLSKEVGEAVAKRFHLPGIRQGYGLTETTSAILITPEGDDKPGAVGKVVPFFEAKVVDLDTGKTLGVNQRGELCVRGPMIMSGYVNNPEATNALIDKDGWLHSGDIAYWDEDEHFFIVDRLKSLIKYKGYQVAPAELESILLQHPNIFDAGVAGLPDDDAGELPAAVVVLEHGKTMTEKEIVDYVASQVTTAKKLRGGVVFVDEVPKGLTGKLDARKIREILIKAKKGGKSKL

[10] = tested on: Wnt5a (protein binding on small-molecule microarray); assay: Wnt5a binders on small-molecule microarray, primary screen, biophysical, 635/667 nm fluorescence (AID 1142); details: 635 nm fluorescence, higher = more signal;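 also: fluorescence read at 667 nm with signal to noise per printed feature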
[11] = cell viability in Huh7 cells, primary screen, cytotoxicity control for HCV replication inhibitor project, CellTiter-Glo luminescence, basal, 48 h (AID 1143); details: Huh7 HCV replicon, higher = more signal, called active from +8 up or from −8 down;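 also: Huh7 hepatoma cells carrying a hepatitis C replication reporter with no stimulus; test concentration not given here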
[12] = P. aeruginosa biofilm formation inhibitors, primary screen, PAO1 strain, BacTiter-Glo luminescence, LB-PBS (AID 1144); details: 12 h, higher = more signal
[13] = CREB reporter modulators without forskolin, primary screen, cell-based, PC12, CRE-LacZ reporter, unstimulated (AID 1145); details: no forskolin, luminescence, 4.5 h, higher = more signal, called active from +8 up or from −8 down
[14] = CREB reporter modulators under forskolin, primary screen, cell-based, PC12, CRE-LacZ reporter, forskolin-stimulated (AID 1146); details: luminescence, 4.5 h, higher = more signal, called active from +8 up or from −8 down;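 also: PC12 cells with 6xCRE LacZ reporter stimulated by forskolin 10 µM; beta-galactosidase reporter signal reflecting CREB driven transcription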
[15] = biological target: Streptavidin (Streptomyces avidinii) (UniProt P22629); assay: streptavidin binders on small-molecule microarray, primary screen, artefact control for SMM compound annotation, biophysical, 635/667 nm fluorescence (AID 1147); details: streptavidin binding, higher = more signal;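 also: signal reflects streptavidin binding to arrayed compounds as a control protein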
Sequence of Streptavidin (Streptomyces avidinii) (P22629 whole entry, looked up): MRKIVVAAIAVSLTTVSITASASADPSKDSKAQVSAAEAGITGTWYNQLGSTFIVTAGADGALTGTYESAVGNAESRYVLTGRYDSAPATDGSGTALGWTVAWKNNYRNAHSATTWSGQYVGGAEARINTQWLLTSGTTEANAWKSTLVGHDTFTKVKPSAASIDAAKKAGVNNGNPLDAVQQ

[16] = small-molecule binders of probe aInhba, primary screen, biochemical, small-molecule microarray, 635/667 nm fluorescence (AID 1148); details: higher = more signal;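 also: score merges 667nm spot fluorescence with signal-to-noise for antibody binding to printed compounds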
Torsin-1A (Homo sapiens) [17] = biological target: Torsin-1A (Homo sapiens) (UniProt O14656); assay: torsin A binders from cell lysate, primary screen, small-molecule microarray, wild-type, 635/667 nm (AID 1149); details: COS7 hTOR1A-WT lysate, 635 nm fluorescence, higher = more signal
Sequence of Torsin-1A (Homo sapiens) (O14656 whole entry, looked up): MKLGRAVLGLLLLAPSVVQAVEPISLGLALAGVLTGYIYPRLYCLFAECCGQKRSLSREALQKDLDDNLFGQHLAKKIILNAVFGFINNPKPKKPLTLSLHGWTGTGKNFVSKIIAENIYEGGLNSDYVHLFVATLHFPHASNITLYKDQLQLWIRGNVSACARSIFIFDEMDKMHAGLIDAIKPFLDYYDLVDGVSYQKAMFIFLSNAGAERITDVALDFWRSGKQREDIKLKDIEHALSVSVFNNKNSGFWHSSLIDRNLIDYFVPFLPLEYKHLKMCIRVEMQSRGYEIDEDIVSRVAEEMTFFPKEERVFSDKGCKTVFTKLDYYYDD

Torsin-1A (Homo sapiens) [18] = biological target: Torsin-1A (Homo sapiens) (UniProt O14656); assay: small-molecule binders of mutant TOR1A in lysate, primary screen, cell lysate, small-molecule microarray, COS7 lysate, 635/667 nm fluorescence (AID 1150); details: COS7 hTOR1A mutant lysate, 635 nm fluorescence, higher = more signal;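 also: score pools 667 nm emission and signal to noise measuring lysate protein binding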
[19] = tested on: Sonic hedgehog protein (Shh); assay: small-molecule binders of Shh protein, primary screen, biochemical, small-molecule microarray, 635/667 nm fluorescence (AID 1151); details: small-molecule microarray binding, 635 nm fluorescence; higher = more signal;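 also: Shh protein binding to compounds spotted on small-molecule microarray slides; score combines spot fluorescence intensity with signal-to-noise across triplicate slides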

SMILES | composite z-score [1] | composite z-score [2] | composite z-score [3] | composite z-score [4] | composite z-score [5] | composite z-score [6] | z-score [7] | composite z-score (Lefty1) | composite z-score [8] | z-score [9] | composite z-score [10] | z-score [11] | z-score [12] | z-score [13] | z-score [14] | composite z-score [15] | composite z-score [16] | composite z-score (Torsin-1A (Homo sapiens) [17]) | composite z-score (Torsin-1A (Homo sapiens) [18]) | composite z-score [19]
COc1ccc(NN2C(C(O)c3ccccn3)C=CC3C(=O)N(C4CCCCC4)C(=O)C32)cc1 (stereo not given) | 0.914 | 1.22 | 0.342 | 0.955 | 0.888 | 0.421 | 0.717 | -0.223 | 0.836 | -2.74 (inactive) | 0.483 | -0.924 (inactive) | -1.43 (inactive) | -0.471 (inactive) | -0.119 (inactive) | 1.37 | 0.0183 | 0.0607 | 0.542 | -0.0244
CC=CC(O)C1C=CC2C(=O)N(c3ccccc3)C(=O)C2N1Nc1ccccc1 (stereo not given) | 2.25 | 1.25 | 0.981 | 0.915 | 1.2 | 0.915 | 0.714 | 0.493 | 1.15 | -2.22 (inactive) | 0.859 | 0.973 (inactive) | -1.33 (inactive) | 0.0501 (inactive) | -0.741 (inactive) | 1 | 0.337 | 0.358 | 0.285 | 0.0322
O=C1O[C@@H](c2ccccc2)[C@@H](c2ccccc2)N2[C@@H](c3ccccc3OCCO)[C@]3(C(=O)Nc4ccccc43)[C@@H](C(=O)NC[C@H](O)c3ccccc3)[C@H]12 | -0.27 | 1.19 | 0.682 | -0.0424 | -0.185 | -0.452 | 0.171 | -0.373 | -0.545 | 0.0121 (inactive) | -0.123 | -6.2 (inactive) | -0.668 (inactive) | 0.209 (inactive) | 4.03 (inactive) | -0.625 | -0.149 | 0.604 | 0.297 | 0.0935
COCCCNC(=O)[C@]1(Cc2ccccc2CN=[N+]=[N-])N=C(c2ccc(OCCCO)cc2)O[C@@H]1c1ccccc1 | 2.83 | 1.19 | 0.306 | 0.985 | 0.547 | -0.0864 | 1.06 | 0.0167 | 0.643 | 0.505 (inactive) | 0.419 | -4.93 (inactive) | -0.436 (inactive) | -0.0667 (inactive) | -0.577 (inactive) | 0.723 | -0.0736 | 0.214 | 0.311 | -1.07
COc1ccc(C(O)C2C=CC3C(=O)N(C)C(=O)C3N2N2CCCCC2)cc1 (stereo not given) | 2.56 | 1.23 | 0.656 | 0.96 | 0.299 | -0.19 | 0.406 | -0.523 | 1.29 | -1.08 (inactive) | 0.345 | 0.758 (inactive) | -0.3 (inactive) | 0.639 (inactive) | 0.104 (inactive) | 1.54 | 0.158 | 0.718 | 0.849 | -0.381
